# Over roughly 1,300 sequences, “log fluorescence intensity” has its median near 8.3; the highest 2% begin near 12. This is one part of a sample in which the highest values are shown more often than they occur.
# Molecular target: T1, ETS1 (Homo sapiens, UniProt P14921 1-441)
# T1 sequence: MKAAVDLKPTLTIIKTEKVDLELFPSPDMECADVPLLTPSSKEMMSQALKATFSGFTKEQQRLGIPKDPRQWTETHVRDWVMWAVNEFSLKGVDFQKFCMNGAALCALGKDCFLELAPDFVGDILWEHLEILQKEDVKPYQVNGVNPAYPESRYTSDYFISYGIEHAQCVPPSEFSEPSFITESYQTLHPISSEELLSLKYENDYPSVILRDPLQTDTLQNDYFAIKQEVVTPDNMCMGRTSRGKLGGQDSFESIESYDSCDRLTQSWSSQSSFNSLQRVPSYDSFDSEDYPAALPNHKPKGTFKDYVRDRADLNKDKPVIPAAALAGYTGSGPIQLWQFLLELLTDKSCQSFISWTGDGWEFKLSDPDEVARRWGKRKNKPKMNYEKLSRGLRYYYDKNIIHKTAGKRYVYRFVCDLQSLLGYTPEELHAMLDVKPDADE
# Assay: custom PBM; custom protein-binding microarray; buffer, salt, pH and temperature not stated; high values mean tight binding
# Conditions: dsDNA, one strand shown
row,Sequence,binding signal
1,GGAAAAAGGCTCAGGGTAACACCGGAAGTGGGCTTAGTCTTGATTCGCTTGACGCTGCTG,11.8 log fluorescence intensity
2,GGAAAAAGGCCGAGGGTAACACCGGAAGTGGGCTTAGTCTTGATTCGCTTGACGCTGCTG,12 log fluorescence intensity
3,TAAAGGGAAGACGGTTCTGGTAGTTCCGGGTATTAAGTCTTGATTCGCTTGACGCTGCTG,8.63 log fluorescence intensity
4,GGAAAAAGGCCCAGGGTAACACCGGATGTGGGCTTAGTCTTGATTCGCTTGACGCTGCTG,11 log fluorescence intensity
5,GGAAAAAGGCCCAGTGTAACACCGGAAGTGGGCTTAGTCTTGATTCGCTTGACGCTGCTG,12 log fluorescence intensity
6,TCCTGCTACCAGCTCCACCCACTTCAGGCCTTGTAGGTCTTGATTCGCTTGACGCTGCTG,8.42 log fluorescence intensity
7,CCTGCTGCGGTGCATACCCCACCGGATGTGACCCCGGTCTTGATTCGCTTGACGCTGCTG,10.4 log fluorescence intensity
8,TAAAGGGAAGACTGTTGTGGTAGTTCCGGGTATTAAGTCTTGATTCGCTTGACGCTGCTG,8.36 log fluorescence intensity
9,GCTTCTGCGGTGCATACCCCACCGGATGTGACCCCGGTCTTGATTCGCTTGACGCTGCTG,10.3 log fluorescence intensity
10,TAAAGGTAAGACGGTTGTGGTAGTTCCGGGTATTAAGTCTTGATTCGCTTGACGCTGCTG,8.54 log fluorescence intensity
11,TACTGACTTATATATGGGAATGCACATGAATAGACCGTCTTGATTCGCTTGACGCTGCTG,8.32 log fluorescence intensity
12,CGGAAGTGTCGTAAACGTCGGATATCTGGTTCTTCTGTCTTGATTCGCTTGACGCTGCTG,8.37 log fluorescence intensity
13,TGTCGGGTAAGGGAATGTAGATCACGTGACTGAAAAGTCTTGATTCGCTTGACGCTGCTG,8.33 log fluorescence intensity
14,TCCGGCTACCAGCTCCACTCACTTCAGGCCTTGTAGGTCTTGATTCGCTTGACGCTGCTG,8.4 log fluorescence intensity
15,TCCGGCTACCAGCTGCACCCACTTCAGGCCTTGTAGGTCTTGATTCGCTTGACGCTGCTG,8.44 log fluorescence intensity
16,GCTGCTGCGCTGCATACCCCACCGGATGTGACCCCGGTCTTGATTCGCTTGACGCTGCTG,10.1 log fluorescence intensity
17,CGGAAGTGTCGTAAACGTCGGAGATCCGGTTCTTCTGTCTTGATTCGCTTGACGCTGCTG,8.83 log fluorescence intensity
18,TAAAGGGAAGACGGTTGTGGTAGTTCCGGGTAGTAAGTCTTGATTCGCTTGACGCTGCTG,8.59 log fluorescence intensity
19,TAAAGGGAAGACGGTTGTGGTAGTTCCGGTTATTAAGTCTTGATTCGCTTGACGCTGCTG,9.95 log fluorescence intensity
20,GGAAAAAGGCCCAGGGTAACACCGGAAGTGGGCTTGGTCTTGATTCGCTTGACGCTGCTG,11.8 log fluorescence intensity
21,TCCGGCTACCACCTCCACCCACTTCAGGCCTTGTAGGTCTTGATTCGCTTGACGCTGCTG,8.32 log fluorescence intensity

row,Sequence,binding signal
1,TACTGACTTATAGATGCGAATGCACATGAATAGACCGTCTTGATTCGCTTGACGCTGCTG,8.45 log fluorescence intensity
2,CGGAAGTGTCGTAAACGTCCGATATCCGGTTCTTCTGTCTTGATTCGCTTGACGCTGCTG,12.2 log fluorescence intensity
3,TAAAGGGAAGACCGTTGTGGTAGTTCCGGGTATTAAGTCTTGATTCGCTTGACGCTGCTG,8.5 log fluorescence intensity
4,CGGAAGTGTCGTAAACGTCGGATATCCCGTTCTTCTGTCTTGATTCGCTTGACGCTGCTG,8.7 log fluorescence intensity
5,TAAAGGGAAGACGCTTGTGGTAGTTCCGGGTATTAAGTCTTGATTCGCTTGACGCTGCTG,8.41 log fluorescence intensity
6,GCTGCTGCGGTGCATACCTCACCGGATGTGACCCCGGTCTTGATTCGCTTGACGCTGCTG,9.97 log fluorescence intensity
7,CAGCATAGGACTTCGTCCCTGAAGCAATTGATAACCGTCTTGATTCGCTTGACGCTGCTG,8.36 log fluorescence intensity
8,GCTGCTGCTGTGCATACCCCACCGGATGTGACCCCGGTCTTGATTCGCTTGACGCTGCTG,9.42 log fluorescence intensity
9,GTGTATAGGATCCCATCCAACACACGCGTTAAAATGGTCTTGATTCGCTTGACGCTGCTG,8.37 log fluorescence intensity
10,GCTGCTGCGGTACATACCCCACCGGATGTGACCCCGGTCTTGATTCGCTTGACGCTGCTG,10.5 log fluorescence intensity
11,GGAAAAAAGCCCAGGGTAACACCGGAAGTGGGCTTAGTCTTGATTCGCTTGACGCTGCTG,12.1 log fluorescence intensity
12,TGTCGGGTAAGGGAATATAGATCACGTGAATGAAAAGTCTTGATTCGCTTGACGCTGCTG,8.36 log fluorescence intensity
13,GCTGCTGCGGTGCATACCCCACCGGATGTGTCCCCGGTCTTGATTCGCTTGACGCTGCTG,9.62 log fluorescence intensity
14,CGGAAGTGTCGTAAACGTCGGTTATCCGGTTCTTCTGTCTTGATTCGCTTGACGCTGCTG,9.21 log fluorescence intensity
15,GGAAAAAGGCCCAGGGTAACACCGGAAGTGGGCCTAGTCTTGATTCGCTTGACGCTGCTG,12.1 log fluorescence intensity
16,GGAAAAAGGCCCAGGGTAACAGCGGAAGTGGGCTTAGTCTTGATTCGCTTGACGCTGCTG,10.2 log fluorescence intensity
17,GGAAAAAGGCCCAGGGTAACACCGGAACTGGGCTTAGTCTTGATTCGCTTGACGCTGCTG,9.07 log fluorescence intensity
18,GCTGCTGCGGTGCATACCCCCCCGGATGTGACCCCGGTCTTGATTCGCTTGACGCTGCTG,8.71 log fluorescence intensity
19,GGAAAAAGGCCCATGGTAACACCGGAAGTGGGCTTAGTCTTGATTCGCTTGACGCTGCTG,11.9 log fluorescence intensity
20,TAAAGGAAAGACGGTTGTGGTAGTTCCGGGTATTAAGTCTTGATTCGCTTGACGCTGCTG,8.77 log fluorescence intensity

# Reference: paper PMC6602471
